{"source": "ChEMBL document CHEMBL4513141", "about": "“CO-ADD screening of NIH (USA) - Clinical Collection” (2021)", "note": "Among all 23,000 compounds or so, about 30 (0.1%) showed an effect of 50% or more. The entries come from a sample that favours strong results as a whole. Potency and affinity values are given separately.", "data": [{"test_system": "Pseudomonas aeruginosa", "settings": "Concentration 20 uM; ASSAY_TEST Inhibition of Bacterial Growth; detection method Absorption (OD600); MEDIA CAMHB; plate type 384well; NBS; CORNING #3640; time 18 hr", "units": {"Inhibition": "%"}, "values": [{"smiles": "CCOC(=O)[C@@H](CCc1ccccc1)N[C@@H](C)C(=O)N1CCC[C@H]1C(=O)O.O=C(O)/C=C\\C(=O)O", "Inhibition": 1.23}, {"smiles": "CN1C(C(=O)Nc2ccccn2)=C(O)c2ccccc2S1(=O)=O.O", "Inhibition": 7.03}, {"smiles": "CCOC(=O)OC(C)OC1=C(C(=O)Nc2ccccn2)N(C)S(=O)(=O)c2ccccc21", "note": "(stereo unspecified) [AMPIROXICAM]", "Inhibition": 53.02}, {"smiles": "C[C@@H]1O[C@@H](OC[C@H]2O[C@@H](Oc3c(-c4ccc(O)c(O)c4)oc4cc(O)cc(O)c4c3=O)[C@H](O)[C@@H](O)[C@@H]2O)[C@H](O)[C@H](O)[C@H]1O", "note": "[RUTIN]", "Inhibition": 17.85}, {"smiles": "O=c1c(O[C@@H]2O[C@H](CO)[C@@H](O)[C@H](O)[C@H]2O)c(-c2ccc(O)c(O)c2)oc2cc(O)cc(O)c12", "note": "[ISOQUERCETIN]", "Inhibition": 60.53}, {"smiles": "Cl.Nc1c2c(nc3ccccc13)CCCC2", "note": "[TACRINE HYDROCHLORIDE]", "Inhibition": 19.73}, {"smiles": "O=c1c(O[C@@H]2O[C@H](CO)[C@H](O)[C@H](O)[C@H]2O)c(-c2ccc(O)c(O)c2)oc2cc(O)cc(O)c12", "note": "[HYPEROSIDE]", "Inhibition": 12.67}, {"smiles": "N[C@@H]1CONC1=O", "note": "[CYCLOSERINE]", "Inhibition": 60.23}, {"smiles": "Cc1cnc(NC(=O)C2=C(O)c3ccccc3S(=O)(=O)N2C)s1", "note": "[MELOXICAM]", "Inhibition": 4.04}, {"smiles": "CCOC(=O)[C@H](CCc1ccccc1)N[C@@H](C)C(=O)N1[C@H](C(=O)O)C[C@@H]2CCC[C@@H]21", "Inhibition": 53.62}, {"smiles": "CCOC(=O)[C@H](CCc1ccccc1)N[C@@H](C)C(=O)N1Cc2ccccc2C[C@H]1C(=O)O.Cl", "note": "[QUINAPRIL HYDROCHLORIDE]", "Inhibition": 14.62}]}]}
